Source: ChEMBL document CHEMBL3988442, “University of Dundee, Small-Polar-MMV Screening Library” (2021)

The compounds below were run against T1, Aspartate--tRNA(Asp/Asn) ligase (Mycobacterium tuberculosis (strain ATCC 25618 / H37Rv)) (UniProt P9WFW3) (assay: Assay for Asp RNA synthetase-1 from Mycobacterium tuberculosis). Conditions: 30 µM.
T1 sequence (whole entry): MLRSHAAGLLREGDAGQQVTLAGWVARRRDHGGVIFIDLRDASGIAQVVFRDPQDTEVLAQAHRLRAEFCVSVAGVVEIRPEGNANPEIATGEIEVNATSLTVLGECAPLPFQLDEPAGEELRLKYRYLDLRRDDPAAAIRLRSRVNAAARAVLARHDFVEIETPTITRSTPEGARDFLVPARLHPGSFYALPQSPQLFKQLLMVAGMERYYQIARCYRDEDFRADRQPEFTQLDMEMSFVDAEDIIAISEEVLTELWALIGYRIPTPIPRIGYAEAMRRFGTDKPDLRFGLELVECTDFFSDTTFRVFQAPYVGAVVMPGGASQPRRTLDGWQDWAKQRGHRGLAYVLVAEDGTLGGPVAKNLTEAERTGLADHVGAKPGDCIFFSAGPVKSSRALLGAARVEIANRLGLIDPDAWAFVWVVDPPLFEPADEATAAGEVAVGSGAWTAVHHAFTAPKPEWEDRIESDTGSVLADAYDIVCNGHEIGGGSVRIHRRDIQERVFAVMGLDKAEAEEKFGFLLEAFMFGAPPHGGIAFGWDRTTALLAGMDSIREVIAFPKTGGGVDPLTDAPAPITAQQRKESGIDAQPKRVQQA
Type: functional
Parameters: scale not given: in the data most compounds retested in dose-response had high values

Row | SMILES | Percent Effect
1 | Cc1nn(C)c(C)c1CNCc1ccc(N2CCOCC2)nc1 | 2.11%
2 | CCOc1ccc(S(=O)(=O)NCc2cccnc2N(C)C)cc1 | 1.46%
3 | Cc1cc(C)cc(OCCC(=O)N2CCOCC2c2ncon2)c1 (stereo not given) | 5.48%
4 | CCn1nc(CC(C)C)cc1C(=O)NCCCOC | -0.668%
5 | Cc1ccc(-c2nc(CNCCn3cccn3)cs2)o1 | -0.233%
6 | COC(=O)CN1CC(c2nc(Cc3ccccc3)no2)C1 | -4.57%
7 | Cc1ncsc1C(=O)NCCSCCCO | -4.34%
8 | COc1ccccc1C1(C(=O)NCCN2CCOCC2)CCOCC1 | 10.8%
9 | CC(C)NC(=O)COc1nc(C(C)(C)C)no1 | 0.301%
10 | CCS(=O)(=O)N1CCO[C@H]2[C@H](OCC3CCCC3)CC[C@@H]21 | -2.82%
11 | Cc1cccc(C(=O)N2C[C@@H]3CCN(c4cccnc4)C[C@@H]3C2)c1 | 3.96%
12 | CNC(=O)c1nc2c(s1)CCN(C(=O)Cc1ccc(OC)cc1)CC2 | 0.107%
13 | CN(C)C(=O)CSc1nnc(CCNC(=O)OC(C)(C)C)o1 | 2.93%
14 | CNC(=O)[C@@]12CCO[C@@H]1CCN(S(=O)(=O)c1cccnc1)C2 | 0.229%
15 | CCOc1cc(/C=C/c2ncc(C(=O)O)s2)ccc1O | 0.568%
16 | O=C(CCNC(=O)C1CCCC1)NCc1ccccc1Cn1cncn1 | 2.64%
17 | O=C(NCc1ccccn1)[C@@H]1COC[C@H]2CN(C3CCOCC3)C[C@H]21 | 7.53%
18 | CN(Cc1ccsc1)C(=O)CN1CCOC(Cn2cccn2)C1 (stereo not given) | 0.463%
19 | O=C1NCCN(CC2CC2)C12CCN(Cc1ccco1)CC2 | 24.3%
20 | CCN(CCNC(=O)c1ccccc1OCCOC)C1CC1 | -0.655%
